{"source": "the OligoGym collection", "data": [{"biological_target": "SRCRB4D", "assay": "pooled miR-30 sensor sort-seq; sequence = guide strand", "conditions": "shRNA", "values": [{"sequence": "TAACATCTTCCTTGTTGGGGGC", "sensor-assay potency score (higher = more potent)": -0.0485}, {"sequence": "TTGACCAGACGTAGATGCCCGT", "sensor-assay potency score (higher = more potent)": -0.902}, {"sequence": "TTCGCAGTGCACGTTGTCCAGC", "sensor-assay potency score (higher = more potent)": -0.781}, {"sequence": "TACACGTCCCTCGCATCGGTGG", "sensor-assay potency score (higher = more potent)": -1.14}, {"sequence": "TTGTCCAGCAGGATGTGTCCGG", "sensor-assay potency score (higher = more potent)": -0.554}, {"sequence": "TTAACATCTTCCTTGTTGGGGG", "sensor-assay potency score (higher = more potent)": 0.296}, {"sequence": "TGCTCTACTGGTTAACATCTTC", "sensor-assay potency score (higher = more potent)": -0.561}, {"sequence": "TCTACTGGTTAACATCTTCCTT", "sensor-assay potency score (higher = more potent)": -0.575}, {"sequence": "TTGGCGTCCACCACGTCCCAGT", "sensor-assay potency score (higher = more potent)": -1.07}, {"sequence": "TTTTCCATTCGGCAGTGTCGTA", "sensor-assay potency score (higher = more potent)": -1.69}, {"sequence": "TCGTAGGAGGTGCTCTACTGGT", "sensor-assay potency score (higher = more potent)": -1.24}, {"sequence": "TTCATCACACAGGACAGCCACA", "sensor-assay potency score (higher = more potent)": -1.36}]}, {"biological_target": "SRC", "assay": "pooled miR-30 sensor sort-seq; sequence = guide strand", "conditions": "shRNA", "values": [{"sequence": "TCTCGCACGAGGAAGGTCCCTC", "sensor-assay potency score (higher = more potent)": -0.579}, {"sequence": "TGAAACCACAGCATACAACTGC", "sensor-assay potency score (higher = more potent)": 0.358}, {"sequence": "TGTCTGTCCTGTGCTGAGCGAG", "sensor-assay potency score (higher = more potent)": -1.15}, {"sequence": "TCTGTGTTGTTGACAATCTGGA", "sensor-assay potency score (higher = more potent)": 0.0722}, {"sequence": "TAGACTCATAGTCATAGAGGGC", "sensor-assay potency score (higher = more potent)": -1.02}]}]}
